Measured values from PubChem BioAssay AID1984 (Sanford-Burnham Center for Chemical Genomics, 2009).
Out of some 290,000 compounds screened, about 35 (0.01%) were called active.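 How the source made its calls: active means EGFP signal decrease of at least 30% at 10 µM or well 3 SD below plate mean, unless failing retest; inactive means the rest, including hits failing retest or dose response.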 The sample as a whole holds a higher share of actives than the screen did.

Biological target: p/CIP-EGFP fusion (nuclear receptor coactivator 3, mouse) (UniProt Q05BA5)
Experiment: compounds lowering mouse p/CIP (NCOA3) protein levels – fluorescence, F442A cells, EGFP fusion, primary screen (AID 1984)
Settings: 16 h, at 10 µM, hits give high values

Chain of p/CIP-EGFP fusion (nuclear receptor coactivator 3, mouse) (Q05BA5 1-1403): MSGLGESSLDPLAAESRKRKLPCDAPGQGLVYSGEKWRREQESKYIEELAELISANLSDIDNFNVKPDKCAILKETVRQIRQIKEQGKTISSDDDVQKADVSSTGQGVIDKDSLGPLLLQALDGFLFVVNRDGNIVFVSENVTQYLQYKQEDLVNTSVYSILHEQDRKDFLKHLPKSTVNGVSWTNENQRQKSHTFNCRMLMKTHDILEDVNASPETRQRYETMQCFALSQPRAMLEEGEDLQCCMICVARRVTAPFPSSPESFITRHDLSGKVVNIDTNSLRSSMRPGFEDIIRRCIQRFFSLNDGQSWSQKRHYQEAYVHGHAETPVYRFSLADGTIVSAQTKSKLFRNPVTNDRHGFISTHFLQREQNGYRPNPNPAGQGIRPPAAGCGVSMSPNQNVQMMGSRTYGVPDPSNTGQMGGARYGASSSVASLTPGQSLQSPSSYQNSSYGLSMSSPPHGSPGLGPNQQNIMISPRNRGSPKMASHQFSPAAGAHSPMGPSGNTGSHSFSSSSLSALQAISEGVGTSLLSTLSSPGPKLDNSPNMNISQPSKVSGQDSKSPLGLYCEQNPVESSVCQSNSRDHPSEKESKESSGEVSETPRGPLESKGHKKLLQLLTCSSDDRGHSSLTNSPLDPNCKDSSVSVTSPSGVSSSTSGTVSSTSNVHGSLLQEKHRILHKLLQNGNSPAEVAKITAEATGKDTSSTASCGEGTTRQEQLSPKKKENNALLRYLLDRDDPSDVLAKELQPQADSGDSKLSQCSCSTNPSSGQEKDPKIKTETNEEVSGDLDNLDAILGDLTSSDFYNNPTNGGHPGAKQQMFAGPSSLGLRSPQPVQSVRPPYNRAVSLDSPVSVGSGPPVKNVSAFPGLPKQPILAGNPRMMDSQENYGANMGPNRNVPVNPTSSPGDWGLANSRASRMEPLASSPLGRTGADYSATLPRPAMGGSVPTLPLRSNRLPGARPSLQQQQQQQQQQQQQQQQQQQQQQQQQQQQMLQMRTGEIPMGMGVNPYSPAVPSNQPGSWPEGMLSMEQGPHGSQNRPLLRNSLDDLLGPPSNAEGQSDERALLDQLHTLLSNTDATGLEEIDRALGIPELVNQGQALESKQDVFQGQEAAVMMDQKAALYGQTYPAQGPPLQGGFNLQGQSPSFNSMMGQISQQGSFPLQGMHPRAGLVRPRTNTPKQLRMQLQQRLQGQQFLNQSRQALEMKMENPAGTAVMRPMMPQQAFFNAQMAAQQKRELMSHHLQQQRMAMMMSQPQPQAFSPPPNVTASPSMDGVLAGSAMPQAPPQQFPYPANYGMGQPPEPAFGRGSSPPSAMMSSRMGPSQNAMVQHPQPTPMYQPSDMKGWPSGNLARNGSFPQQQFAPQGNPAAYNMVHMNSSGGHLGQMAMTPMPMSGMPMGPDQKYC

Decrease of EGFP signal, inactive:
C=CCNC(=O)c1ccc2c3n(nc2c1)-c1ccc(C)cc1CO3 -3.3%, Cc1cc(C)cc(OCC(=O)Nc2cc(NC(=O)COc3cc(C)cc(C)c3)cc(C(=O)O)c2)c1 13.4%, CCCC1(C(=O)OCC)NC(c2ccc(N(C)C)cc2)C2C(=O)N(c3ccc4c(c3)OCCO4)C(=O)C21 (stereo not given) -13.2%, CCCN(CCC)c1nc2c(C)cccn2c(=O)c1/C=C1/SC(=S)N(Cc2ccco2)C1=O -656%, Cc1[nH]c2ccccc2c1C(=O)CN1CCCC(C)C1 (stereo not given) -10.8%, CC1CCN(C(=O)c2ccccc2NC(=O)Cc2ccccc2)CC1 -1.7%, O=C(Nc1ccc(O)cc1)c1ccc(NC(=O)c2ccco2)cc1 -4.6%, O=C(NCc1cccc(C(F)(F)F)c1)c1cccc(S(=O)(=O)N2CCN(Cc3ccccc3)CC2)c1 -8.5%, CN(C)S(=O)(=O)c1cccc(NC(=O)COC(=O)C2(c3ccccc3F)CCCC2)c1 -3%, CCOC(=O)c1c(S(=O)(=O)NCC(=O)Nc2ccc(C)cc2)c(C)n(C)c1C 3.3%, CCCCC(O)(CCCC)C(=O)NN(C(=O)CCl)c1ccccc1 -2.8%, CCOC(=O)C1CCN(Cc2nnc(-c3cccc(Br)c3)o2)CC1 -16.9%, COc1ccc(NC(=O)CSc2nc(SC)ns2)c(OC)c1 -9.3%, Cc1cccc(NC(=O)c2ccc([N+](=O)[O-])o2)c1 1.2%, CC(=O)c1cccc(NC(=O)CN2C(=O)c3cccnc3Oc3ccc(Cl)cc32)c1 -7.6%, C/C(CC(=O)NCc1ccc(Cl)cc1)=N\NC(=O)COc1ccc(C)cc1Br 2.8%, COc1cc(OC)cc(C(=O)NCCCn2ccnc2)c1 1.6%, COc1cc(C2C(N3C(=O)c4ccccc4C3=O)C(=O)N2c2ccc(C)c(C)c2)cc(OC)c1OC (stereo not given) 8.2%, CCCCC(=O)Nc1nnc(S(=O)(=O)N(C)Cc2ccco2)s1 0.2%, NC(=O)C(Cc1ccccc1)NC(=O)C12CC3CC(CC(C3)C1)C2 (stereo not given) -4.8%, O=C(Nc1cccc(-n2cnnn2)c1)c1cccnc1 2.8%, CS(=O)(=O)c1ccccc1C(=O)Nc1ccc2sccc2c1 -7.2%, C=CCc1cc(C)ccc1OCCCn1ccnc1 10.1%, CC(C)(C)NC(=O)C(c1ccc(Cl)cc1)N(CCO)C(=O)c1snc(C(N)=O)c1N (stereo not given) 2.5%, CC(=O)N1c2ccc(S(=O)(=O)N3CCCC(C(=O)NCc4ccc(Cl)cc4)C3)cc2CC1C (stereo not given) -5.2%
